These results are taken from PubChem BioAssay (NCATS).

Experiment [1] can be described thus: Immunotoxin (HA22) sensitization/mitigation study. Vehicle arm (PBS) (AID 1159510).
Experiment [2] is described as follows: Immunotoxin (SS1P) sensitization/mitigation study. Vehicle arm (DMEM) (AID 1159513).

Activity calls are given as the source filed them. No rule for the calls is given here.
Potency is read from the fitted curve at half-maximal effect.

For `O=C(Nc1cccnc1)N1CCC(Cc2cccc(Oc3ccc(C(F)(F)F)cn3)c2)CC1`, the Potency in experiment [1] was 16.6 µM (active); in experiment [2], 6.62 µM (active).
The matching figures for `CC(NC(=O)Cc1cc(F)cc(F)c1)C(=O)NC(C(=O)OC(C)(C)C)c1ccccc1` (centres undefined): “inactive” and “inactive”.
In the same order, the values of `CCCCc1ccc(NS(=O)(=O)c2ccc(C)c(C(=O)N3CCN(c4cccc(C)c4C)CC3)c2)cc1` are 20.9 µM (active) and 23.5 µM (active).
In the same order, the values of `O=C(NCCS(=O)(=O)c1ccc(C(F)(F)F)cn1)c1ccc(Cl)cc1` are “inactive” and “inactive”.
In the case of `Cc1c(CN2CCN(C(=O)C(C)C)CC2)sc2c(N3CCOCC3)nc(-c3cnc(N)nc3)nc12`, the Potency in experiment [1] is 0.0935 µM (active); in experiment [2] it was 0.0469 µM (active).
As to `Cn1c(=O)n(-c2ccc(C(C)(C)C#N)cc2)c2c3cc(-c4cnc5ccccc5c4)ccc3ncc21`, the figures for the Potency in experiment [1] and in experiment [2] were 3.72 µM (active) and 0.0332 µM (active), respectively.
In the same order, the values of `Fc1ccc(Cl)cc1-c1nc(Nc2ccncc2)c2nccnc2n1` are “inactive” and “inactive”.
The matching figures for `O=C(O)c1ccc(-c2cc3cccnc3c(-c3ccc4nonc4c3)n2)cc1`: “inactive” and “inactive”.
`c1cc(-c2cnn3cc(-c4ccc(OCCN5CCCCC5)cc4)cnc23)ccn1`: the results for the Potency in experiment [1] and in experiment [2] were 2.64 µM (active) and 16.6 µM (active), respectively.
For `CCN(c1ccccc1)c1cc(NC)[n+](C)c(C)n1`, the Potency in experiment [1] and in experiment [2] was 18.7 µM (active) each time.
Turning to `CCOc1ccc(Nc2nc(-c3c(C)nc4ccccn34)cs2)cc1`, the Potency is 0.0105 µM (active) in experiment [1] and 0.0059 µM (active) in experiment [2].
In the same order, the values of `COc1cc2c(Oc3ccc(NC(=O)C4(C(=O)Nc5ccc(F)cc5)CC4)cc3F)ccnc2cc1OCCCN1CCOCC1` are 16.6 µM (active) and 16.6 µM (active).
